Source: PubChem BioAssay (NCATS)
Results filed as inconclusive are left out. Calls of active or inactive are those of the source. The call rests on the fitted dose curve; in most records, active means well fitted cell-killing curve with a large enough effect; inconclusive means small, poorly fitted or top-dose-only effect, or effect the other way; inactive means flat fitted curve, though single readings scatter.

Experiments:
Assay in all cases: Primary qHTS to identify gynecologic anti-cancer compounds using libraries of approved drugs and bioactive compounds (AID 1345084); further: nearly all actives have a fitted effect of over 55% in size
C33A = details: Gynecologic cancer cell panel viability, ATPlite luminescence, 48 h; series mostly up to 57.5 µM
In short: (§1)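 48 h compound exposure at 37 C, 5% CO2; five-point qHTS. ATPlite luminescence readout of cell ATP.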

CAOV3 = details: Gynecologic cancer cell panel viability, ATPlite luminescence, 48 h; series mostly up to 57.5 µM
In short: as §1

CASKI = details: Gynecologic cancer cell panel viability, ATPlite luminescence, 48 h; series mostly up to 57.5 µM
In short: as §1

Es-2 = details: Gynecologic cancer cell panel viability, ATPlite luminescence, 48 h; series mostly up to 57.5 µM
In short: as §1

HeLa = details: Gynecologic cancer cell panel viability, ATPlite luminescence, 48 h; series mostly up to 57.5 µM
In short: as §1

Hek293T = details: Gynecologic cancer cell panel viability, ATPlite luminescence, 48 h, control line for the selectivity index; series mostly up to 57.5 µM
In short: as §1

JEG-3 = details: Gynecologic cancer cell panel viability, ATPlite luminescence, 48 h; series mostly up to 57.5 µM
In short: as §1

OV90 = details: Gynecologic cancer cell panel viability, ATPlite luminescence, 48 h; series mostly up to 57.5 µM
In short: as §1

PA-1 = details: Gynecologic cancer cell panel viability, ATPlite luminescence, 48 h; series mostly up to 57.5 µM
In short: as §1

SKOV3 = details: Gynecologic cancer cell panel viability, ATPlite luminescence, 48 h; series mostly up to 57.5 µM
In short: as §1

Tov-21-G = details: Gynecologic cancer cell panel viability, ATPlite luminescence, 48 h; series mostly up to 57.5 µM
In short: as §1

Tov112D = details: Gynecologic cancer cell panel viability, ATPlite luminescence, 48 h; series mostly up to 57.5 µM
In short: as §1
On the % scale 0 is the no-effect control and ±100 the full control effect.

CC1=C(CC/C(C)=C/C(=O)O)[C@@]2(C)CCCC(C)(C)C2CC1=O (stereo partly drawn)
inactive: Potency (C33A) | Potency (CAOV3) | outcome (CASKI) | Potency (Es-2) | Potency (HeLa) | Potency (Hek293T) | Potency (JEG-3) | Potency (OV90) | Potency (PA-1) | Potency (SKOV3) | Potency (Tov-21-G) | Potency (Tov112D)

Cn1cc(Nc2cnccc2C(=O)O)c2cccnc21
inactive: Potency (C33A) | Potency (CAOV3) | outcome (CASKI) | Potency (Es-2) | Potency (HeLa) | Potency (Hek293T) | Potency (JEG-3) | Potency (OV90) | Potency (PA-1) | Potency (SKOV3) | Potency (Tov-21-G) | Potency (Tov112D)

COC(=O)C[C@H]1C(C)(C)[C@H](OC(=O)C(C)C)C2CC3=C4CC(=O)O[C@@H](c5ccoc5)[C@]4(C)CCC3[C@@]1(C)C2=O (stereo partly drawn)
inactive: Potency (C33A) | Potency (CAOV3) | outcome (CASKI) | Potency (Es-2) | Potency (HeLa) | Potency (Hek293T) | Potency (JEG-3) | Potency (OV90) | Potency (PA-1) | Potency (SKOV3) | Potency (Tov-21-G) | Potency (Tov112D)

C=C(C)[C@@]1(O)C[C@@]2(C)C(=CC1=O)CC[C@@H](O)[C@@H]2C
inactive: Potency (C33A) | Potency (CAOV3) | outcome (CASKI) | Potency (Es-2) | Potency (HeLa) | Potency (Hek293T) | Potency (JEG-3) | Potency (OV90) | Potency (PA-1) | Potency (SKOV3) | Potency (Tov-21-G) | Potency (Tov112D)

COC(=O)c1ccccc1O[C@@H]1O[C@H](CO[C@@H]2OC[C@@H](O)[C@H](O)[C@H]2O)[C@@H](O)[C@H](O)[C@H]1O
inactive: Potency (C33A) | Potency (CAOV3) | outcome (CASKI) | Potency (Es-2) | Potency (HeLa) | Potency (Hek293T) | Potency (JEG-3) | Potency (OV90) | Potency (PA-1) | Potency (SKOV3) | Potency (Tov-21-G) | Potency (Tov112D)

COc1cc(OC)cc(-c2ccc3c(-c4ccc(F)cc4)[nH]nc3n2)c1
inactive: Potency (C33A) | Potency (CAOV3) | outcome (CASKI) | Potency (Es-2) | Potency (HeLa) | Potency (Hek293T) | Potency (JEG-3) | Potency (OV90) | Potency (PA-1) | Potency (SKOV3) | Potency (Tov-21-G) | Potency (Tov112D)

CC1=C2CC(=O)C(C)CC/C=C(\C)CC2(O)OC1=O (stereo not drawn)
inactive: Potency (C33A) | Potency (CAOV3) | outcome (CASKI) | Potency (Es-2) | Potency (HeLa) | Potency (Hek293T) | Potency (JEG-3) | Potency (OV90) | Potency (PA-1) | Potency (SKOV3) | Potency (Tov-21-G) | Potency (Tov112D)

CC1=C(CCC(C)O[C@@H]2O[C@H](CO)[C@@H](O)[C@H](O)[C@H]2O)C(C)(C)CC(O)C1 (stereo partly drawn)
inactive: Potency (C33A) | Potency (CAOV3) | outcome (CASKI) | Potency (Es-2) | Potency (HeLa) | Potency (Hek293T) | Potency (JEG-3) | Potency (OV90) | Potency (PA-1) | Potency (SKOV3) | Potency (Tov-21-G) | Potency (Tov112D)

COc1cc([C@H]2OC[C@](O)(Cc3ccc(O[C@@H]4O[C@H](CO)[C@@H](O)[C@H](O)[C@H]4O)c(OC)c3)[C@@H]2CO)ccc1O
inactive: Potency (C33A) | Potency (CAOV3) | outcome (CASKI) | Potency (Es-2) | Potency (HeLa) | Potency (Hek293T) | Potency (JEG-3) | Potency (OV90) | Potency (PA-1) | Potency (SKOV3) | Potency (Tov-21-G) | Potency (Tov112D)

C=CC(C)(O)CC/C=C(\C)C(=O)O[C@@H]1[C@@H](O)[C@H](OC(C)(C=C)CC/C=C(\C)C(=O)O)O[C@H](CO)[C@H]1OC(=O)/C(C)=C/CCC(C)(O)C=C (stereo partly drawn)
inactive: Potency (C33A) | Potency (CAOV3) | outcome (CASKI) | Potency (Es-2) | Potency (HeLa) | Potency (Hek293T) | Potency (JEG-3) | Potency (OV90) | Potency (PA-1) | Potency (SKOV3) | Potency (Tov-21-G) | Potency (Tov112D)

C=C1CC[C@@H]2C(C)(C)CCC[C@@]2(C)[C@@H]1CC/C(=C/C(=O)OC)COC(C)=O
inactive: Potency (C33A) | Potency (CAOV3) | outcome (CASKI) | Potency (Es-2) | Potency (HeLa) | Potency (Hek293T) | Potency (JEG-3) | Potency (OV90) | Potency (PA-1) | Potency (SKOV3) | Potency (Tov-21-G) | Potency (Tov112D)

C=C1CCC(OC(C)=O)C2(C)CC3OC(=O)C(C)=C3CC12 (stereo not drawn)
inactive: Potency (C33A) | Potency (CAOV3) | outcome (CASKI) | Potency (Es-2) | Potency (HeLa) | Potency (Hek293T) | Potency (JEG-3) | Potency (OV90) | Potency (PA-1) | Potency (SKOV3) | Potency (Tov-21-G) | Potency (Tov112D)

Cc1cc(-c2nncc3c(C(C)(C)C)c(OCc4ncnn4C)nn23)no1
inactive: Potency (C33A) | Potency (CAOV3) | outcome (CASKI) | Potency (Es-2) | Potency (HeLa) | Potency (Hek293T) | Potency (JEG-3) | Potency (OV90) | Potency (PA-1) | Potency (SKOV3) | Potency (Tov-21-G) | Potency (Tov112D)

C=C1CCC2(OC1)OC1CC3C4CC=C5CC(O)CC(O[C@@H]6OC[C@H](OC(=O)C(O)C(C)CC)[C@H](O)[C@H]6O[C@@H]6O[C@@H](C)[C@H](O)[C@@H](O)[C@H]6O)C5(C)C4CCC3(C)C1C2C (stereo partly drawn)
inactive: activity change, negative = cytotoxicity (C33A) 4.8% [at 11.6 µM] | activity change, negative = cytotoxicity (CAOV3) 21.8% [at 11.6 µM] | activity change, negative = cytotoxicity (CASKI) 19.8% [at 11.6 µM] | activity change, negative = cytotoxicity (Es-2) -3.44% [at 11.6 µM] | activity change, negative = cytotoxicity (HeLa) 13.3% [at 11.6 µM] | activity change, negative = cytotoxicity (Hek293T) 16.6% [at 11.6 µM] | activity change, negative = cytotoxicity (JEG-3) 16.8% [at 11.6 µM] | activity change, negative = cytotoxicity (OV90) -4.79% [at 11.6 µM] | activity change, negative = cytotoxicity (PA-1) -0.0668% [at 11.6 µM] | activity change, negative = cytotoxicity (SKOV3) 6.52% [at 11.6 µM] | activity change, negative = cytotoxicity (Tov-21-G) 15.3% [at 11.6 µM] | activity change, negative = cytotoxicity (Tov112D) 19.2% [at 11.6 µM]
